This note sets out measurements from PubChem BioAssay (NCI).

Values joined by “and” are separate entries in the source; they are usually repeats but may differ in a detail not shown here. Equal entries are not always repeated. This is part of a sample that, as a whole, favours compounds with a hit. Of some 83,000 tested, about 20% had one in any assay.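 Interpretation: 100, growth as untreated; towards 0, rising growth inhibition; 0, no net growth; 0 to -100, cell death. Compounds scoring below 10 were considered active.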 Unmarked numbers belong to inactive results. Active and inactive are the calls of the source.

Some test systems named below: HCT-15 colon; SNB-75 CNS; SNB-19 CNS; PC-3 prostate; UACC-62 melanoma; LOX IMVI melanoma; SK-MEL-2 melanoma; EKVX NSCLC; SN12C renal; UO-31 renal; TK-10 renal; ACHN renal; CAKI-1 renal; A498 renal; CCRF-CEM leukemia; SK-MEL-28 melanoma.
Holding throughout (experiment): NCI-60 one-dose screen, 48 h (100 = growth as untreated, 0 = no growth, -100 = all killed)
The subject of another test is U251 CNS. To be noted: 10 µM unless noted.
For another test, the system named is HT29 colon. To be noted: 10 µM unless noted.
The next test has as its system SK-MEL-5 melanoma. Conditions: 10 µM unless noted.
A further test has as its system MOLT-4 leukemia. Conditions: 10 µM unless noted.

On to `O=C(O)c1c(Cl)c(Cl)c(Cl)c(Cl)c1-c1c2cc(I)c(=O)c(I)c-2oc2c(I)c(O)c(I)cc12`, for which the growth is 101% and 107% and 90.1% with HCT-15 colon (10 µM); 22.9% in the test on HCT-15 colon (100 µM); 108% and 91.1% and 49.5% with SNB-75 CNS (10 µM); 26% in the test on SNB-75 CNS (100 µM); 100% and 98.4% and 97.9% with SNB-19 CNS (10 µM); -47.9% (active) in the test on SNB-19 CNS (100 µM). In addition, the growth with U251 CNS was 98.5% and 95.3% and 97.7%; in the test on PC-3 prostate (10 µM) it was 116% and 82.8% and 34%; with PC-3 prostate (100 µM), -7.17% (active); with UACC-62 melanoma (10 µM), 98.8% and 107% and 96.1%; in the test on UACC-62 melanoma (100 µM), -41.3% (active); with LOX IMVI melanoma (10 µM), 98.6% and 92% and 87.7%. In addition, the growth is -76.1% (active) in the test with LOX IMVI melanoma (100 µM); 110% and 108% and 73.8% with SK-MEL-2 melanoma (10 µM); -40.2% (active) with SK-MEL-2 melanoma (100 µM); 98.6% and 98.8% and 91.3% in the test with EKVX NSCLC (10 µM); -19.9% (active) with EKVX NSCLC (100 µM); 99.1% and 95.2% and 98.3% in the test with SN12C renal (10 µM). Also, the growth is 2.38% (active) in the test on SN12C renal (100 µM); 102% and 72.9% and 84% with UO-31 renal (10 µM); 49.8% in the test with UO-31 renal (100 µM); 108% and 116% and 84.5% with TK-10 renal (10 µM); 36.6% in the test on TK-10 renal (100 µM); 100% and 98.7% and 89.6% in the test with ACHN renal (10 µM). The growth with ACHN renal (100 µM) was -80.7% (active); in the test with CAKI-1 renal (10 µM), 107% and 102% and 90%; with CAKI-1 renal (100 µM) it was 42.9%; in the test with A498 renal (10 µM) it was 300% and 106%; with A498 renal (100 µM) it was 37.1%; in the test with CCRF-CEM leukemia (10 µM), 104% and 101% and 51.4%. In the test with CCRF-CEM leukemia (100 µM), the growth was -30.2% (active).
For `CCCCCC(CCCCC)C(=O)O`, the growth in the test with HCT-15 colon (10 µM unless noted) was 98.2%; in the test on HT29 colon it was 105%; in the test with SNB-75 CNS (10 µM unless noted), 89.9%; in the test with SNB-19 CNS (10 µM unless noted), 103%; in the test on U251 CNS it was 85.5%; in the test on PC-3 prostate (10 µM unless noted) it was 87.6%. In addition, the growth was 117% with SK-MEL-5 melanoma; 94.4% in the test on UACC-62 melanoma (10 µM unless noted); 110% in the test with LOX IMVI melanoma (10 µM unless noted); 99.2% with SK-MEL-2 melanoma (10 µM unless noted); 116% in the test with EKVX NSCLC (10 µM unless noted); 87.6% in the test on UO-31 renal (10 µM unless noted). Moreover, the growth with TK-10 renal (10 µM unless noted) is 101%; in the test with ACHN renal (10 µM unless noted), 109%; in the test with CAKI-1 renal (10 µM unless noted), 119%; with CCRF-CEM leukemia (10 µM unless noted), 83.8%; with MOLT-4 leukemia, 96.1%.
`O=C(Nc1cccc(Br)c1)Oc1cccc2cccnc12`: the growth was 94.1% in the test with HCT-15 colon (10 µM); 5.53% (active) in the test on HCT-15 colon (100 µM); 83.4% in the test on SNB-75 CNS (10 µM); 41.6% in the test on SNB-75 CNS (100 µM); 100% in the test with SNB-19 CNS (10 µM); 48.7% in the test on SNB-19 CNS (100 µM). Also, the growth in the test with U251 CNS is 21.1% [100 µM]; with UACC-62 melanoma (10 µM), 97.5%; with UACC-62 melanoma (100 µM), 11.7%; with SK-MEL-28 melanoma (10 µM), 105%; with SK-MEL-28 melanoma (100 µM), 48.2%; in the test on SK-MEL-2 melanoma (10 µM), 85.8%. The growth in the test with SK-MEL-2 melanoma (100 µM) was 9.32% (active); in the test on EKVX NSCLC (10 µM unless noted) it was -17.3% [100 µM] (active); with UO-31 renal (10 µM) it was 98.6%; with UO-31 renal (100 µM) it was 26%; in the test on TK-10 renal (10 µM) it was 118%; with TK-10 renal (100 µM), 112%. In addition, the growth was 103% with ACHN renal (10 µM); 15.4% in the test with ACHN renal (100 µM); 94.4% in the test with CAKI-1 renal (10 µM); 67.9% in the test with CAKI-1 renal (100 µM); 14.4% [100 µM] in the test with CCRF-CEM leukemia (10 µM unless noted).
`CCOc1ccc(-c2nc3ccc(-c4nc5ccc(N6CCN(C)CC6)cc5[nH]4)cc3[nH]2)cc1`: the growth with HCT-15 colon (10 µM unless noted) was 23.7%; with HT29 colon, -68.3% (active); with SNB-75 CNS (10 µM unless noted), -90.2% (active); with SNB-19 CNS (10 µM unless noted), -96.2% (active); in the test with U251 CNS, -98.1% (active); in the test with PC-3 prostate (10 µM unless noted), -47.8% (active). For the same compound, the growth in the test with SK-MEL-5 melanoma was -96.7% (active); in the test on UACC-62 melanoma (10 µM unless noted), -96.5% (active); in the test on SK-MEL-28 melanoma (10 µM unless noted) it was -88.6% (active); in the test on SK-MEL-2 melanoma (10 µM unless noted), 4.1% (active); in the test on EKVX NSCLC (10 µM unless noted), -75.5% (active); in the test with UO-31 renal (10 µM unless noted), 23.2%. Also, the growth was -84.9% (active) in the test on TK-10 renal (10 µM unless noted); -33.8% (active) in the test with ACHN renal (10 µM unless noted); -43.8% (active) in the test with CAKI-1 renal (10 µM unless noted); -91.6% (active) in the test with A498 renal (10 µM unless noted); 4.03% (active) with CCRF-CEM leukemia (10 µM unless noted); -60.5% (active) in the test with MOLT-4 leukemia.
`N#CSCc1ccc(CSC#N)c(Cl)c1`: the growth was 37.1% in the test with HCT-15 colon (10 µM unless noted); 34.7% in the test with HT29 colon; 32.2% with SNB-75 CNS (10 µM unless noted); 84% in the test on SNB-19 CNS (10 µM unless noted); 85.8% in the test with U251 CNS; 81.6% in the test with PC-3 prostate (10 µM unless noted). Also, the growth in the test on SK-MEL-5 melanoma was 65.2%; in the test on UACC-62 melanoma (10 µM unless noted), 72.2%; with SK-MEL-28 melanoma (10 µM unless noted), 83.3%; with SK-MEL-2 melanoma (10 µM unless noted) it was 86.2%; with EKVX NSCLC (10 µM unless noted), 90.9%; in the test with SN12C renal (10 µM unless noted), 50.5%. The growth in the test on UO-31 renal (10 µM unless noted) was 36.7%; in the test with TK-10 renal (10 µM unless noted), 94.3%; in the test on ACHN renal (10 µM unless noted), 56.5%; in the test with CAKI-1 renal (10 µM unless noted) it was 41.7%; in the test with A498 renal (10 µM unless noted) it was 91.9%; in the test on CCRF-CEM leukemia (10 µM unless noted), 19.3%. Also, in the test on MOLT-4 leukemia, the growth was 28.9%.
For `C[n+]1c(/C=C/c2ccc([N+](=O)[O-])cc2)ccc2ccccc21`, the growth with HCT-15 colon (10 µM unless noted) is 98.6%; in the test on HT29 colon it was 104%; in the test with SNB-75 CNS (10 µM unless noted), 92.5%; with SNB-19 CNS (10 µM unless noted), 108%; in the test with U251 CNS, 99.6%; in the test with PC-3 prostate (10 µM unless noted), 90%. Besides, the growth with SK-MEL-5 melanoma is 97.9%; in the test on UACC-62 melanoma (10 µM unless noted) it was 95.6%; in the test on LOX IMVI melanoma (10 µM unless noted) it was 92.3%; with SK-MEL-28 melanoma (10 µM unless noted), 121%; in the test on SK-MEL-2 melanoma (10 µM unless noted), 103%; in the test on EKVX NSCLC (10 µM unless noted), 62.8%. For the same compound, the growth in the test with SN12C renal (10 µM unless noted) was 102%; with UO-31 renal (10 µM unless noted), 63.3%; in the test with TK-10 renal (10 µM unless noted), 112%; in the test with ACHN renal (10 µM unless noted), 116%; in the test on CAKI-1 renal (10 µM unless noted), 81.3%; in the test with A498 renal (10 µM unless noted) it was 92.4%. Further, in the test with CCRF-CEM leukemia (10 µM unless noted), the growth was 112%.
For `O[C@H]1[C@H]2c3cc4c(cc3CN3CCC(=C[C@@H]1O)[C@H]23)OCO4`, the growth in the test on HCT-15 colon (10 µM unless noted) is 21.6%; in the test on HT29 colon, 18.5%; in the test with SNB-75 CNS (10 µM unless noted) it was 23%; with SNB-19 CNS (10 µM unless noted), 28.9%; in the test on U251 CNS it was 22.5%; with PC-3 prostate (10 µM unless noted), 34.2%. The growth in the test with SK-MEL-5 melanoma was 14.2%; with UACC-62 melanoma (10 µM unless noted), 62%; with LOX IMVI melanoma (10 µM unless noted) it was 0.731% (active); with SK-MEL-28 melanoma (10 µM unless noted), 20.7%; in the test on SK-MEL-2 melanoma (10 µM unless noted) it was 24.5%; with EKVX NSCLC (10 µM unless noted) it was 37.2%. The growth in the test with SN12C renal (10 µM unless noted) was 18.8%; in the test with UO-31 renal (10 µM unless noted), 33%; in the test with TK-10 renal (10 µM unless noted), 54.1%; with ACHN renal (10 µM unless noted) it was 9.15% (active); with CAKI-1 renal (10 µM unless noted), 28.1%; in the test with A498 renal (10 µM unless noted), 51.4%. For the same compound, the growth in the test on CCRF-CEM leukemia (10 µM unless noted) is 23.6%.
